The results in this text go back to PubChem BioAssay (NCATS).

Unmarked numbers belong to inactive results. Records with an inconclusive call do not appear. Calls of active or inactive are those of the source. Unless noted, calls come from the whole dose curve; as a rule, active = well fitted curve in the direction sought with a large enough effect; inconclusive = small, poorly fitted or top-dose-only effect, or another doubt; inactive = no such curve, though single readings can be large; an effect the other way counts as inactive or inconclusive.

Assay [1] is described as follows: P-glycoprotein substrates identified in KB-8-5-11 adenocarcinoma cell line, qHTS therapeutic library screen (AID 1346987). Note: nearly all actives have a fitted effect of over 65% in size. The method, boiled down: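 In this qHTS, P-gp-rich KB-8-5-11 cells received library compounds across a concentration range. Viability was quantified by luminescence after 72 h at 37 degree C.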
The nature of assay [2]: NS1 protein of Zika virus - qHTS assay to identify small molecule inhibitors in human HEK 293 cells (AID 1347053). Note: nearly all actives have a fitted effect of over 55% in size. The method, boiled down: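 In this cell-based screen, HEK 293 cultures received compound for one hour before Zika MR766 at MOI = 0.5. NS1 was quantified 24 hours later by TR-FRET, normalized to virus-free wells and infected wells.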
A general note: In qHTS, concentration-response curves come from the screen itself.

The nature of assay [3]: qHTS of pediatric cancer cell lines to identify multiple opportunities for drug repurposing: Primary screen for TC32 cells (AID 1347089). Note: nearly all actives have a fitted effect of over 60% in size. The procedure, abridged: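 A viability screen of TC32 cells was run over 48 h, with primary MIPE doses spanning 0.78 nM–46 µM and NPC doses 0.59 nM–46 µM. ATP luminescence (CellTiter-Glo) served as the read-out.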
The nature of assay [4]: qHTS of pediatric cancer cell lines to identify multiple opportunities for drug repurposing: Primary screen for DAOY cells (AID 1347090). Note: nearly all actives have a fitted effect of over 55% in size. The method, boiled down:
(§1)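 Eight- or eleven-point concentration series, 48 h treatment at 37 degrees C in growth media; readout CellTiter-Glo luminescence. Potency and efficacy were taken from the concentration-response curves.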

The nature of assay [5]: qHTS of pediatric cancer cell lines to identify multiple opportunities for drug repurposing: Primary screen for SJ-GBM2 cells (AID 1347091). The procedure, abridged:
as §1

Assay [6] can be described thus: qHTS of pediatric cancer cell lines to identify multiple opportunities for drug repurposing: Primary screen for A673 cells (AID 1347092). Note: nearly all actives have a fitted effect of over 45% in size. The procedure, abridged:
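Titration-based qHTS on A673 cells: MIPE compounds spanned 11 points (0.78 nM to 46 µM final), NPC compounds 8 points (0.59 nM to 46 µM final). Viability after 48 h was measured by ATP luminescence.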

A short description of assay [7]: qHTS of pediatric cancer cell lines to identify multiple opportunities for drug repurposing: Primary screen for SK-N-MC cells (AID 1347093). Note: potency is the fitted concentration of half-maximal effect. The method, boiled down:
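Metabolically active cells were quantified by ATP-dependent luminescence (CellTiter-Glo, 15 min at room temperature) following 48 h treatment. Cells had been plated at 500-1,000 per well and settled for 5 h beforehand.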

Assay [8] is described as follows: qHTS of pediatric cancer cell lines to identify multiple opportunities for drug repurposing: Primary screen for BT-37 cells (AID 1347094). The procedure, abridged: (§2)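 Readout: CellTiter-Glo luminescence, 48 h treatment. Controls DMSO (neutral) and bortezomib 2.3 µM final (positive). Potency and efficacy taken from primary-screen concentration-response curves.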
The nature of assay [9]: qHTS of pediatric cancer cell lines to identify multiple opportunities for drug repurposing: Primary screen for NB-EBc1 cells (AID 1347095). Note: potency is the fitted concentration of half-maximal effect. The procedure, abridged: as §2
Assay [10] is described as follows: qHTS of pediatric cancer cell lines to identify multiple opportunities for drug repurposing: Primary screen for U-2 OS cells (AID 1347096). Note: nearly all actives have a fitted effect of over 50% in size. The method, boiled down:
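Cells (500-1,000/well) in growth media were settled 5 h at 37 degrees C, then given compounds for 48 h. Viability was read as CellTiter-Glo luminescence. Primary runs used MIPE at 11 points (0.78 nM-46 µM) and NPC at 8 points (0.59 nM-46 µM); follow-ups used 11 points.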

Assay [11] in a line: Identifying Small Molecule Inhibitors of Pancreatic Cancer Stem Cells (A278, Adherent) (AID 1259361). Note: nearly all actives have a fitted effect of over 35% in size. The method, boiled down: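 After a 4 h attachment period, compounds were pinned into wells and cultures held 48 h under standard incubator conditions. Viability was then measured as CellTiter-Glo luminescence following 10 min at room temperature.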
A short description of assay [12]: Identifying Small Molecule Inhibitors of Pancreatic Cancer Stem Cells (Panc1, Adherent) (AID 1259362). Note: potency is the fitted concentration of half-maximal effect. The note with it: viability. The method, boiled down: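 Adherent (2D) versus sphere (3D) formats; spheres generated 14 d in SCM beforehand. Compound transferred by pin tool after 4 h, 48 h incubation, CellTiter-Glo endpoint.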
The nature of assay [13]: Natriuretic polypeptide receptor (hNpr1) antagonism - Pilot counterscreen GloSensor control cell line (AID 1347045; calls by dose curve). The method, boiled down:
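HEK293 cGMP-sensor cells; 2% GloSensor reagent 2 h RT; LOPAC compounds in 1:5 titrations 30-50 min; 50 uM SNP 20 min; luminescence pre-read and post-read.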
(In general: A counterscreen serves to expose hits that act by an unwanted route or on another target.)

In assay [14] the target is Atrial natriuretic peptide receptor 1 (Homo sapiens) (UniProt P16066). As to the kind of experiment: Natriuretic polypeptide receptor (hNpr1) antagonism - Pilot screen (AID 1347049; calls by dose curve;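 note: HEK293 cells with hNpr1 and GloSensor cGMP luciferase stimulated by 0.1 nM hNppA; agonist-evoked cGMP luminescence read 20 min after hNppA addition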). The procedure, abridged:
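Cells expressing receptor plus cGMP biosensor are seeded and incubated overnight at 37C, then loaded with GloSensor reagent (2% final) at room temperature for 2 h. Library compounds go on for 30 min. A pre-read precedes agonist (hNppA, 0.1 nM final) and a 20-min readout.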

The target of assay [15] is T1, Tyrosine-protein phosphatase non-receptor type substrate 1 (Homo sapiens) + Leukocyte surface antigen CD47 (Homo sapiens) (UniProt P78324+Q08722). As to the kind of experiment: CD47-SIRPalpha protein protein interaction - LANCE assay qHTS validation (AID 1347057; active = well fitted curve in the direction sought with a large enough effect in the signal ratio, with a control signal flat, not every such curve was filed as active; the % refers to the signal ratio). The method, boiled down:
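Inhibition of soluble CD47/SIRPalpha ectodomain association by titrated compounds, measured as 665/615 nm time-resolved FRET ratio after sequential 30 min room-temperature incubations.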
For orientation: In TR-FRET formats the signal depends on donor and acceptor labels being close together.

For assay [16], the target named is T1, Tyrosine-protein phosphatase non-receptor type substrate 1 (Homo sapiens) + Leukocyte surface antigen CD47 (Homo sapiens). As to the kind of experiment: CD47-SIRPalpha protein protein interaction - HTRF assay qHTS validation (AID 1347058; active = well fitted curve in the direction sought with a large enough effect in the signal ratio, not every such curve was filed as active; the % refers to the signal ratio). The procedure, abridged: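 Soluble extracellular domains (6His-CD47, Avi-tag-biotinylated SIRPalpha) in PBS pH 7.4 with 0.05% IGEPAL CA-630. Compounds were preincubated 30 min at RT with CD47 and anti-His-Eu, then SIRPalpha and SAV-XL665 were added. TR-FRET 665/615 ratio.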

The target is the same in assay [17]. As to the kind of experiment: CD47-SIRPalpha protein protein interaction - Alpha assay qHTS validation (AID 1347059).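 Note: bead proximity luminescence from CD47 binding SIRPalpha after compound preincubation with SIRPalpha.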 The method, boiled down:
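In PBS (pH 7.4) with 0.05% IGEPAL CA-630, compound is preincubated with biotin-Avi-SIRPalpha ectodomain before His-CD47 ectodomain and affinity beads are added. Light-protected room-temperature incubations; AlphaScreen readout.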

Assay [18] has as its target Parathyroid hormone/parathyroid hormone-related peptide receptor (Homo sapiens) (UniProt Q03431). As to the kind of experiment: qHTS for PTHR1 Agonists: Optimization Screen against the NCGC LOPAC library (AID 1347079).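 Note: GloSensor cAMP luminescence in HEK-293 GP2 cells expressing human PTHR1 with IBMX.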 The method, boiled down:
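Signal increase flags agonism. GP2 cells, derived from HEK-293, express human PTHR1 and a GloSensor cAMP construct.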

Assay [19] is described as follows: P-glycoprotein substrates identified in KB-3-1 adenocarcinoma cell line, qHTS therapeutic library screen (AID 1346986). Note: nearly all actives have a fitted effect of over 60% in size. Conditions: KB-3-1 parental cells viability, CellTiter-Glo, 72 h; at 44.5 µM (top of the series). The method, boiled down:
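Using luminescence to quantify ATP, parental and P-gp-overexpressing KB cells were compared after 72 h compound titration. KB-8-5-11 was also run with the P-gp inhibitor tariquidar.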

The target in assay [20] is Atrial natriuretic peptide receptor 2 (Homo sapiens) (UniProt P20594). As to the kind of experiment: Natriuretic polypeptide receptor (hNpr2) antagonism - Pilot subtype selectivity assay (AID 1347050; calls by dose curve). The procedure, abridged: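 Read-out: GloSensor luminescence (CCD imager), baseline vs post-stimulation. HEK293 cells expressing hNpr2; compounds pre-incubated 30-50 min at ambient temperature; hNppC 1 nM final, 20 min.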
Sequence of Atrial natriuretic peptide receptor 2 (Homo sapiens) (P20594 whole entry, looked up): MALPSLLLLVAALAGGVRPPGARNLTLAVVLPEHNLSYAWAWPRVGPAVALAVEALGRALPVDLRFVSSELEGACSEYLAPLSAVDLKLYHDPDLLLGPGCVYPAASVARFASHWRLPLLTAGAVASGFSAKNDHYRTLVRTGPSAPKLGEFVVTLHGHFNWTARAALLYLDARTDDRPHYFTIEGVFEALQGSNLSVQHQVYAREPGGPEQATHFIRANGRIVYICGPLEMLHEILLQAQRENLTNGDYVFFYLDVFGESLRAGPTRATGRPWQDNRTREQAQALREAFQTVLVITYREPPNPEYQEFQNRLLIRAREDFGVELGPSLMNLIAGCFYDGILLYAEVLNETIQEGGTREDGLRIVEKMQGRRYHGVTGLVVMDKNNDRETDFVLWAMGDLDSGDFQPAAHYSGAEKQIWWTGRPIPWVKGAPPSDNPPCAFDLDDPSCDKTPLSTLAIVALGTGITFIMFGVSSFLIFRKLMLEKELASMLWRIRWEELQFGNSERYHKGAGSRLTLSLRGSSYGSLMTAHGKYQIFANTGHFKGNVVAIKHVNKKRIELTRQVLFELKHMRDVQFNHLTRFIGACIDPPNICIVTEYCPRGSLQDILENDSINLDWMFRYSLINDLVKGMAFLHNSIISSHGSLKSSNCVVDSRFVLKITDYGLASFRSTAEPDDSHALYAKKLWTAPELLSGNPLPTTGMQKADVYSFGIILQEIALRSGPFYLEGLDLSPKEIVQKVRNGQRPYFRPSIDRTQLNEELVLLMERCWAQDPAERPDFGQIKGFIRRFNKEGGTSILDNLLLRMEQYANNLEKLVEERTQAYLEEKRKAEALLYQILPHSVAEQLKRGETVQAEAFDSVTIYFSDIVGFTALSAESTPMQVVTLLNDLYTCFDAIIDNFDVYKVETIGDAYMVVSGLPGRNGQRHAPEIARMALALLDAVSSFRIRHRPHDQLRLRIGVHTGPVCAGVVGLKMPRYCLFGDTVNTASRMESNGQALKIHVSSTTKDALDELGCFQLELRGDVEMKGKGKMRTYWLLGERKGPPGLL

Sequence of Atrial natriuretic peptide receptor 1 (Homo sapiens) (P16066 whole entry, looked up): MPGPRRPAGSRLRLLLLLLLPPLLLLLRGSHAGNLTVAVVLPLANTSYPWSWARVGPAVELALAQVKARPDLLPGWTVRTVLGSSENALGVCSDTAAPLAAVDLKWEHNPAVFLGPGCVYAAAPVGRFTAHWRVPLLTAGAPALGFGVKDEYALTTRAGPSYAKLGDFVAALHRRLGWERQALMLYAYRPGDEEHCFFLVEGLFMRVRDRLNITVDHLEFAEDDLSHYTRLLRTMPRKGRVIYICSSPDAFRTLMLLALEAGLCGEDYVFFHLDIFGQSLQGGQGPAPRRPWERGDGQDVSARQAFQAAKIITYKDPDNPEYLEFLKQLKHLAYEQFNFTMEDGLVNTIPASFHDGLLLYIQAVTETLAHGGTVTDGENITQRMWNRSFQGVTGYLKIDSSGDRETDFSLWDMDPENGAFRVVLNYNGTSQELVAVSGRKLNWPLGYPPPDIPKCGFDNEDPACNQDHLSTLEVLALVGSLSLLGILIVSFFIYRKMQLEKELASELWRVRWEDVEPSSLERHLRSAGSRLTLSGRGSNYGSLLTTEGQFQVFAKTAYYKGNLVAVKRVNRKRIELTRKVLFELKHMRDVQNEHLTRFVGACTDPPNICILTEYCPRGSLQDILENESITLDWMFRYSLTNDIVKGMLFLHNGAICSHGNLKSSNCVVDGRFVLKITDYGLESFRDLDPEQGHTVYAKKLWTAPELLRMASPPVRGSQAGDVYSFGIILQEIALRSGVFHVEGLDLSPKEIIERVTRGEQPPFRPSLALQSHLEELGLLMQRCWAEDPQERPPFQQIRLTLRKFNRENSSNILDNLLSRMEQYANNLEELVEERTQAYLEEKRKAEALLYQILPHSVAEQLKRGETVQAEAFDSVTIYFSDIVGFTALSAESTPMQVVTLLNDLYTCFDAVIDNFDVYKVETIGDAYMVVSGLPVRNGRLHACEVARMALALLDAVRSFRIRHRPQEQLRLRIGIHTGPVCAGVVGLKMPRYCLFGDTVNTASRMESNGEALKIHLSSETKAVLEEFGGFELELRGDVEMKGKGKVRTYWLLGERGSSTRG
Sequence of Parathyroid hormone/parathyroid hormone-related peptide receptor (Homo sapiens) (Q03431 whole entry, looked up): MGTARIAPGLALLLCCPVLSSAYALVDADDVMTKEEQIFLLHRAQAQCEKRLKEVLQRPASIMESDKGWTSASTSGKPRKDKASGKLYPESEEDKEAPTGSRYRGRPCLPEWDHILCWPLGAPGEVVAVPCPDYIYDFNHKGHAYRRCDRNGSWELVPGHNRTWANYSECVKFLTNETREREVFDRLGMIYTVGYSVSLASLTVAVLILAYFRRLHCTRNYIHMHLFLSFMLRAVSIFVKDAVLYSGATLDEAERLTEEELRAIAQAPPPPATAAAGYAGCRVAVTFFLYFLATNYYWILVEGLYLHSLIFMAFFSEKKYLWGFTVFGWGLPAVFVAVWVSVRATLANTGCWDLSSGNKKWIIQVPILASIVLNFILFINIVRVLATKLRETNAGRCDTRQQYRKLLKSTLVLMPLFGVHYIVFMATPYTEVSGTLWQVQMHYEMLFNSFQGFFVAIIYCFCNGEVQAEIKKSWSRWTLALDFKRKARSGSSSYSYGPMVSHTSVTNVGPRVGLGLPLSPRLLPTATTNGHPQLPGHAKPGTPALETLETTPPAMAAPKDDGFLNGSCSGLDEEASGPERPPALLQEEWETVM
T1 sequence (P78324 whole entry, looked up, the tested form may be a part): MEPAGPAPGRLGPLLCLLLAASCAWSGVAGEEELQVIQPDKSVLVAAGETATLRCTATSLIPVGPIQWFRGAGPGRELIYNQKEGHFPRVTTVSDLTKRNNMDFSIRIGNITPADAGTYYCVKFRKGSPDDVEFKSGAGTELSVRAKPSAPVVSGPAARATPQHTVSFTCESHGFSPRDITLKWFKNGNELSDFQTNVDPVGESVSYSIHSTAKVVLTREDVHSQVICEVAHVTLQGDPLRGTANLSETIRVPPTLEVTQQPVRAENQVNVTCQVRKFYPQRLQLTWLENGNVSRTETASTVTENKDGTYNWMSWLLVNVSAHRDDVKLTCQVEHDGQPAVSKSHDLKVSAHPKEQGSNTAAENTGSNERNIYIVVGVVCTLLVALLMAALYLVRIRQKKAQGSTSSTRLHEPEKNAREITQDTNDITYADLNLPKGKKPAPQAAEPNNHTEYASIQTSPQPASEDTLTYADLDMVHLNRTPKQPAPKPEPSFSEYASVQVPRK
T1 sequence (Q08722 whole entry, looked up, the tested form may be a part): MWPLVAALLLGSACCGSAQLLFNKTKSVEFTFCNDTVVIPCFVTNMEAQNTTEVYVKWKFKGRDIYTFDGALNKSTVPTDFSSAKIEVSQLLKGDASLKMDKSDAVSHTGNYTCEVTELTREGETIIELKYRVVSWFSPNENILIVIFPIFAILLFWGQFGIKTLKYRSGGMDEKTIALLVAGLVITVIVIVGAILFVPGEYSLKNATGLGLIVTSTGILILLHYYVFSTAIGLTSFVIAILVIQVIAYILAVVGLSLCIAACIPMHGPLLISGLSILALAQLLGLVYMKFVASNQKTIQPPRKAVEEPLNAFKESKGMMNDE

As to `CCN1CCCC1=O`, the Potency entry in assay [1], in [2], in [3], in assay [4], in assay [5] and in assay [6] was “inactive” in each case. The Potency result in [7], in assay [8], in assay [9] and in [10] was “inactive” each time.

Take `COc1cc2c(cc1O)CC[C@@H]1[C@@H]2CC[C@]2(C)[C@@H](O)CC[C@@H]12`: in [11], the IC50 (viability decrease) is 0.935 µM (active). In addition, in [12], the Potency is 1.05 µM (active). The outcome in [13], in [14], in assay [15], in [16] and in assay [18] was inactive. Further, the Potency result in assay [2] and in assay [17] was “inactive” each time.

As for `CCCCS(=O)(=O)N[C@@H](Cc1ccc(OCCCCC2CCNCC2)cc1)C(=O)O`, in assay [19], the outcome was inactive. Besides, the Potency result in assay [1], in assay [2], in assay [3], in assay [4], in [5] and in [6] was “inactive” in each case. Also, the Potency entry in [7], in assay [8], in assay [9] and in assay [10] was “inactive” each time.

Take `Oc1ccc(O)cc1`: the Potency entry in [1], in assay [2], in [17], in assay [5] and in assay [10] was “inactive” each time. Further, the compound was called inactive in assay [14], in assay [20], in [15], in [16] and in assay [18]. The Potency in assay [7] was 26.6 µM (active); in assay [9], 6.68 µM (active).

Consider `CC(=O)OCC(=O)[C@@]1(O)[C@H](C)C[C@H]2[C@@H]3CCC4=CC(=O)C=C[C@]4(C)[C@@]3(F)[C@@H](O)C[C@@]21C`, for which, in assay [19], the result was inactive. The Potency result in assay [1], in assay [2], in [3], in [4], in assay [5] and in [6] was “inactive” each time. The Potency entry in assay [7], in [8], in assay [9] and in assay [10] was “inactive” in each case.

With `O=C(O)c1cc2cc(Cc3cccnc3)ccc2o1`, the Potency result in [1], in assay [2] and in assay [17] was “inactive” throughout. Besides, the call in assay [13], in [14], in assay [20], in [15], in [16] and in assay [18] was inactive.

`CCN(CC)CCNC(=O)COc1ccc(Cl)cc1`: the Potency result in assay [1], in [2], in assay [3], in [4], in assay [5] and in [6] was “inactive” in each case. Moreover, the Potency entry in assay [7], in assay [8], in assay [9] and in assay [10] was “inactive” each time.

Turning to `CC(C)COC(=O)c1ccc(N)cc1`, the Potency entry in [1], in assay [2], in assay [3], in assay [4], in [5] and in [6] was “inactive” in each case. Further, the Potency entry in assay [7], in [8], in assay [9] and in assay [10] was “inactive” throughout.

On to `CCOc1ccc(NC(=O)CC(C)O)cc1` (centres undefined), for which the Potency result in assay [1], in assay [2], in assay [3], in assay [4], in assay [5] and in [6] was “inactive” throughout. The Potency entry in [7], in assay [8], in assay [9] and in assay [10] was “inactive” in each case.

As for `CN(C)CCCOc1nn(Cc2ccccc2)c2ccccc12`, the Potency entry in assay [1], in assay [2], in [3] and in assay [4] was “inactive” in each case.

In the case of `CC1(C)CCC(NC(=O)[C@@H](N)CCC(=O)O)CC1`, the Potency result in assay [1], in [2] and in assay [17] was “inactive” throughout. Moreover, the compound was classed as inactive in assay [14], in assay [20], in [15], in assay [16] and in assay [18].
